# Measured values from article PMC7862700, “An all-to-all approach to the identification of sequence-specific readers for epigenetic DNA modifications on cytosine”.
# Columns and labels:
# Assay in all cases: DAPPL (digital affinity profiling via proximity ligation, sequencing); 10 mM Tris-HCl pH 7.5, 50 mM NaCl, 1 mM DTT, 4% glycerol, room temperature, 30 min; GST-TFs on glutathione beads, 16-mer random dsDNA library, 0.1% formaldehyde crosslink after washing; high values mean tight binding
# FEV = target: T1, FEV (Homo sapiens, UniProt Q99581 1-238); conditions: protein: recombinant; tags: N-terminal GST; dsDNA, one strand shown
# T1 sequence: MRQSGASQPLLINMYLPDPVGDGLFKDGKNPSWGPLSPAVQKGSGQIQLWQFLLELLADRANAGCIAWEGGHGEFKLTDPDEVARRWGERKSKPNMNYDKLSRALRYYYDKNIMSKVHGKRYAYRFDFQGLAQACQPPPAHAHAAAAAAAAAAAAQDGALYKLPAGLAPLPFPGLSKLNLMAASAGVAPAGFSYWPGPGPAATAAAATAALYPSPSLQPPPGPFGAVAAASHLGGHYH
# Method in brief: (§1)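 Binding signal is each hexamer's read frequency for a factor divided by its frequency in the tag-only sample. The factors were GST-fused human transcription factors from yeast, captured on glutathione beads, DNA-barcoded and pooled with that sample. Pools were incubated with 200 nmole of a random double-stranded 16-mer DNA library in Tris/NaCl/DTT/glycerol buffer at room temperature for 30 min, then washed, crosslinked with 0.1% formaldehyde, proximity-ligated with BsaI/T4 ligase (1 h, 37 °C), PCR-amplified and sequenced on an Illumina NextSeq500.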
# ETV5 = ETV5 (Homo sapiens, UniProt P41161 1-510); conditions: protein: recombinant; tags: N-terminal GST; dsDNA, one strand shown
# ETV5, sequence (P41161 whole entry): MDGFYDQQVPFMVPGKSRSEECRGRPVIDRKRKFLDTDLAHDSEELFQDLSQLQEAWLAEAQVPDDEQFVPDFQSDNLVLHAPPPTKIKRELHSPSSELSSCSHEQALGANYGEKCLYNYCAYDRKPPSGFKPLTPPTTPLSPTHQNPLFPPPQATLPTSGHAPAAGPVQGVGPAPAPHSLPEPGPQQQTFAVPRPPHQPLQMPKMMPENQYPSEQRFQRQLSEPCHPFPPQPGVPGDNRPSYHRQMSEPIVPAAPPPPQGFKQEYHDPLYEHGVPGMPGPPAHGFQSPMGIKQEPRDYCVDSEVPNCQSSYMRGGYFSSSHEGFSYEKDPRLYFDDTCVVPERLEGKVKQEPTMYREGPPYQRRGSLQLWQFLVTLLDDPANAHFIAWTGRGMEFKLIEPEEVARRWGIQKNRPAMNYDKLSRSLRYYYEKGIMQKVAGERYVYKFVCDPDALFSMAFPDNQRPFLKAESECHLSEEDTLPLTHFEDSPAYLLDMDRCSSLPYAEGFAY
# Method in brief: as §1
# HSF1 = HSF1 (Homo sapiens, UniProt Q00613 1-529); conditions: protein: recombinant; tags: N-terminal GST; chain copies: 3; dsDNA, one strand shown
# HSF1, sequence (Q00613 whole entry): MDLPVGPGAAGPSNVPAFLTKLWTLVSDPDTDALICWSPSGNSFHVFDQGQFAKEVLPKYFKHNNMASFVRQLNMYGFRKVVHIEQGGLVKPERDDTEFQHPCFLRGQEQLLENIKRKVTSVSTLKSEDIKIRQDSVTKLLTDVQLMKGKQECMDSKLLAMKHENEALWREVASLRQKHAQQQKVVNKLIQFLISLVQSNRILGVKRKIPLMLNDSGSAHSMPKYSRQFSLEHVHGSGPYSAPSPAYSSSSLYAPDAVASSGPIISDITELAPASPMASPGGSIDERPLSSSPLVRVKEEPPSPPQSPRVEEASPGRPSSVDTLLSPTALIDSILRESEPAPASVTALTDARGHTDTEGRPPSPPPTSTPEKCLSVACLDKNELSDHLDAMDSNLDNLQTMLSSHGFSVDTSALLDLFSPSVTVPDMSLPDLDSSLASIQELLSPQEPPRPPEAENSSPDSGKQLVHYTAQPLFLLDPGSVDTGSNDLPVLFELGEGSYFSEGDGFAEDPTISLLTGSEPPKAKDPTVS
# Method in brief: as §1
# SPIC = target: T2, SPIC (Homo sapiens, UniProt Q8N5J4 1-248); conditions: protein: recombinant; tags: N-terminal GST; dsDNA, one strand shown
# T2 sequence: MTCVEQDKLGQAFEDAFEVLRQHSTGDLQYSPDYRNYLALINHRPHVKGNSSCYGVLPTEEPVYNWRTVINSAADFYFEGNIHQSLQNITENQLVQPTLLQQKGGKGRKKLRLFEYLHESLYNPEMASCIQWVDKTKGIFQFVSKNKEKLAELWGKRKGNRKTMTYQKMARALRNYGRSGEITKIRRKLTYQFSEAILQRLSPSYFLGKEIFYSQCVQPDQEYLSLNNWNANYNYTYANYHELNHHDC
# Method in brief: as §1
# ELF4 = ELF4 (Homo sapiens, UniProt Q99607 1-663); conditions: protein: recombinant; tags: N-terminal GST; dsDNA, one strand shown
# ELF4, sequence (Q99607 whole entry): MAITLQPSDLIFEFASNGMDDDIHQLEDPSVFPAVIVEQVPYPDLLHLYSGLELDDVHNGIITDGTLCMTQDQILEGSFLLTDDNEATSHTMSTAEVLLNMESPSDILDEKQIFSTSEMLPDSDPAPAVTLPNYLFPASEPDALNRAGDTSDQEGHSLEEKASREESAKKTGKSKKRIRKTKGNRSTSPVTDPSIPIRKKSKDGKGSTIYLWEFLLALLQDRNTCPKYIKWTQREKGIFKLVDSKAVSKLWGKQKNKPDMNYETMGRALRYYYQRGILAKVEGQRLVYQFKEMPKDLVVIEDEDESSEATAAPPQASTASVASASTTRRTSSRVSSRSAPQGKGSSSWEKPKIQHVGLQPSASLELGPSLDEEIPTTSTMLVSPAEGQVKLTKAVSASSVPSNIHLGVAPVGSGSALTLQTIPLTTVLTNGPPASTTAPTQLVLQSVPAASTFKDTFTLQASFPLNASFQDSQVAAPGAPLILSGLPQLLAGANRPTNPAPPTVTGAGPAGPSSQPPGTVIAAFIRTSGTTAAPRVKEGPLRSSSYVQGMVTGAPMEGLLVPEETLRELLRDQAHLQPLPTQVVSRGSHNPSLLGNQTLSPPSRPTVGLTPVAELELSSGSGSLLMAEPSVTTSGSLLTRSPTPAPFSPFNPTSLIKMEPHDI
# Method in brief: as §1
# ELK4 = target: T3, ELK4 (Homo sapiens, UniProt P28324-2 1-405); conditions: protein: recombinant; tags: N-terminal GST; dsDNA, one strand shown
# T3 sequence: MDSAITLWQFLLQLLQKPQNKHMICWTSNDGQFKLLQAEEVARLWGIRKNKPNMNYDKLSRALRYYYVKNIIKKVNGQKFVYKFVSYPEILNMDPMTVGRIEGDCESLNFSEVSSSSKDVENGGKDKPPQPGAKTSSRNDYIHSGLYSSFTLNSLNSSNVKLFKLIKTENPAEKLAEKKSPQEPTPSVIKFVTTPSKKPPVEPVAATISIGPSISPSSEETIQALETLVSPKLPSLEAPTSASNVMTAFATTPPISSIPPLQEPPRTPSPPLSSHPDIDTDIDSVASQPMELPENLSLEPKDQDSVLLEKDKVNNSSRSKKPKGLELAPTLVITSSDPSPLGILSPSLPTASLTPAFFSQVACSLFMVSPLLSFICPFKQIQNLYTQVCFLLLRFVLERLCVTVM
# Method in brief: as §1
# ETV2 = target: T4, ETV2 (Homo sapiens, UniProt O00321 1-342); conditions: protein: recombinant; tags: N-terminal GST; dsDNA, one strand shown
# T4 sequence: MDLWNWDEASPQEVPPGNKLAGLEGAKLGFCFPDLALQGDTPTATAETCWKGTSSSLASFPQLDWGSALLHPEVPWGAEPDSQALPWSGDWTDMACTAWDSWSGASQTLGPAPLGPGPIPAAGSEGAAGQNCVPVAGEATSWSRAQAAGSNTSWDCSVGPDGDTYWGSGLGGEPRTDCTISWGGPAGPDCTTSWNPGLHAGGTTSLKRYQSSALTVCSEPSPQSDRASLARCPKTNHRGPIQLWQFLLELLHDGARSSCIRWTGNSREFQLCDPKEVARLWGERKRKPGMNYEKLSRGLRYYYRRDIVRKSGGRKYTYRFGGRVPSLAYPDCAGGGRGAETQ
# Method in brief: as §1
# ELF3 = target: T5, ELF3 (Homo sapiens, UniProt P78545 1-371); conditions: protein: recombinant; tags: N-terminal GST; dsDNA, one strand shown
# T5 sequence: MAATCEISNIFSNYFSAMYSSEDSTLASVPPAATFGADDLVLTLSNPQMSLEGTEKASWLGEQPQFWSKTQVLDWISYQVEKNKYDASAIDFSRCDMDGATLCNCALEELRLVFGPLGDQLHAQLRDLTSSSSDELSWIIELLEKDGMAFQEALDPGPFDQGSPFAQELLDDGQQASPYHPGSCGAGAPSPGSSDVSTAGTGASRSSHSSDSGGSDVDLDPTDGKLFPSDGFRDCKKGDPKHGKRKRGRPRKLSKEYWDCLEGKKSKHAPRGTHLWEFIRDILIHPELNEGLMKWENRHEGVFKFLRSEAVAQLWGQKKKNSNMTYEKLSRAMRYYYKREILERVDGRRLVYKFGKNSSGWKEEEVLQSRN
# Method in brief: as §1
# CRX = CRX (Homo sapiens, UniProt O43186 1-299); conditions: protein: recombinant; tags: N-terminal GST; dsDNA, one strand shown
# CRX, sequence (O43186 whole entry): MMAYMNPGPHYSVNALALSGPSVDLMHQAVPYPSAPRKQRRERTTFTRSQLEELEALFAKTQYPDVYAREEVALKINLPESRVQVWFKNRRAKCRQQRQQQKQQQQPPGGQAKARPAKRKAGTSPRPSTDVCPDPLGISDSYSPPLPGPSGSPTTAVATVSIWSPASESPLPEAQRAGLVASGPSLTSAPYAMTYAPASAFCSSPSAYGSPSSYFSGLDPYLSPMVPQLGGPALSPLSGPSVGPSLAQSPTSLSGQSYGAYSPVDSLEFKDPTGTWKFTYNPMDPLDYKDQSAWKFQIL
# Method in brief: as §1
# ETV1 = ETV1 (Homo sapiens, UniProt P50549 1-477); conditions: protein: recombinant; tags: N-terminal GST; dsDNA, one strand shown
# ETV1, sequence (P50549 whole entry): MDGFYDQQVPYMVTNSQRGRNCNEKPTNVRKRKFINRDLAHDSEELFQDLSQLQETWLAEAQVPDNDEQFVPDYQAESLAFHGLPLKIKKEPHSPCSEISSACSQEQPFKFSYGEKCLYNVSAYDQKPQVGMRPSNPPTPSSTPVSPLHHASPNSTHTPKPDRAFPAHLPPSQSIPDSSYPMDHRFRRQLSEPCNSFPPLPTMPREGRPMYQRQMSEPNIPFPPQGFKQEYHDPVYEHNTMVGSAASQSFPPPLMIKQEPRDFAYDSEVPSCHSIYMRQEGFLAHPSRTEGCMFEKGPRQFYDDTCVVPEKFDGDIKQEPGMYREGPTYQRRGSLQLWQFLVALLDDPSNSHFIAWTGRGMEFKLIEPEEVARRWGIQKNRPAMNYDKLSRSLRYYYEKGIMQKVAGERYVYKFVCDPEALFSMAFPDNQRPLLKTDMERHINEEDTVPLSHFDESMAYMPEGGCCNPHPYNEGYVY
# Method in brief: as §1
# ERF = target: T6, ERF (Homo sapiens, UniProt P50548 1-548); conditions: protein: recombinant; tags: N-terminal GST; dsDNA, one strand shown
# T6 sequence: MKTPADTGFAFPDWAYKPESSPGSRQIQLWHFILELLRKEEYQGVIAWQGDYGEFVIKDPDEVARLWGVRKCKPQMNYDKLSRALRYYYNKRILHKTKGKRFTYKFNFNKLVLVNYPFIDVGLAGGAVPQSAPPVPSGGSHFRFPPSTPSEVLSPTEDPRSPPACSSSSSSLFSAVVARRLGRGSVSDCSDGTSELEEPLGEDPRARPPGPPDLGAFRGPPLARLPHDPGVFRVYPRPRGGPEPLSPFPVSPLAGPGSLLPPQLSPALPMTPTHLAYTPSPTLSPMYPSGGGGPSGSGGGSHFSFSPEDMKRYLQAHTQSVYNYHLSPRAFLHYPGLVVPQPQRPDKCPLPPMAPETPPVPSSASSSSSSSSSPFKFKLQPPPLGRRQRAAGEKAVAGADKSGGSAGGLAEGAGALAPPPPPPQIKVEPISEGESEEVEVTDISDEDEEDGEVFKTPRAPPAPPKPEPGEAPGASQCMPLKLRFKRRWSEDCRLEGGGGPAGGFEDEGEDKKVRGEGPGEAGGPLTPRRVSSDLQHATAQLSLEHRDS
# Method in brief: as §1
# ETV3L = target: T7, ETV3L (Homo sapiens, UniProt Q6ZN32 1-361); conditions: protein: recombinant; tags: N-terminal GST; dsDNA, one strand shown
# T7 sequence: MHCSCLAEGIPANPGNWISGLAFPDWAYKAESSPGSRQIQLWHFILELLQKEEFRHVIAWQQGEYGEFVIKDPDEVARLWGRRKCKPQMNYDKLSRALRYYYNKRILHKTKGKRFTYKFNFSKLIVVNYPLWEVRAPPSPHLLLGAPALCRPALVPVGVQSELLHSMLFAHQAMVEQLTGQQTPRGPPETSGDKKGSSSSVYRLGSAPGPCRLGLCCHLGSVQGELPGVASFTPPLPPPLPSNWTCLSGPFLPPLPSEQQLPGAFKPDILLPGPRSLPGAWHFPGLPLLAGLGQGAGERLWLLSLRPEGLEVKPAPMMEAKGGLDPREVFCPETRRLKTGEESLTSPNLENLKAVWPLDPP
# Method in brief: as §1
# ETS2 = target: T8, ETS2 (Homo sapiens, UniProt P15036 1-469); conditions: protein: recombinant; tags: N-terminal GST; dsDNA, one strand shown
# T8 sequence: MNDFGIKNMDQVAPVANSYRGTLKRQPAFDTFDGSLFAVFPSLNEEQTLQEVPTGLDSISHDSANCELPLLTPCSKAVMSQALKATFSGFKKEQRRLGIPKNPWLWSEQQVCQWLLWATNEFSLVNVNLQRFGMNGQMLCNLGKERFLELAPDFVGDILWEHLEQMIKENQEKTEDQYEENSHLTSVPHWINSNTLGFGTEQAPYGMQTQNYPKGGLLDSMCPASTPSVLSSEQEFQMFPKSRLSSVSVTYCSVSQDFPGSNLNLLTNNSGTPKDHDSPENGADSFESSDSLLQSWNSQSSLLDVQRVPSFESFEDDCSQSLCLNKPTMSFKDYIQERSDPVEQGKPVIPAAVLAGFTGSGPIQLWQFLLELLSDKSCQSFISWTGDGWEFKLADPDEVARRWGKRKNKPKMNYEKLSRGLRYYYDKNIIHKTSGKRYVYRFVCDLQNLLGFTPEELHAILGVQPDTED
# Method in brief: as §1
# SPDEF = target: T9, SPDEF (Homo sapiens, UniProt O95238 1-335); conditions: protein: recombinant; tags: N-terminal GST; dsDNA, one strand shown
# T9 sequence: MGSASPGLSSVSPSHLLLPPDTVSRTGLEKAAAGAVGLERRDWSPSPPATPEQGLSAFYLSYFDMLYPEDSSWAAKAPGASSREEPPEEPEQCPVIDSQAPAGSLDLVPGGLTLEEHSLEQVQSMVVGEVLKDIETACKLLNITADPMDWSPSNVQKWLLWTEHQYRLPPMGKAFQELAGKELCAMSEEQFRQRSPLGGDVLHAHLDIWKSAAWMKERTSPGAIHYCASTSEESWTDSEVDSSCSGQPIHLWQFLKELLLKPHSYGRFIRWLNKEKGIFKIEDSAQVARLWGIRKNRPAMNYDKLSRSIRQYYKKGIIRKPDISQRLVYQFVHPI
# Method in brief: as §1
# ETV7 = target: T10, ETV7 (Homo sapiens, UniProt Q9Y603 1-341); conditions: protein: recombinant; tags: N-terminal GST; dsDNA, one strand shown
# T10 sequence: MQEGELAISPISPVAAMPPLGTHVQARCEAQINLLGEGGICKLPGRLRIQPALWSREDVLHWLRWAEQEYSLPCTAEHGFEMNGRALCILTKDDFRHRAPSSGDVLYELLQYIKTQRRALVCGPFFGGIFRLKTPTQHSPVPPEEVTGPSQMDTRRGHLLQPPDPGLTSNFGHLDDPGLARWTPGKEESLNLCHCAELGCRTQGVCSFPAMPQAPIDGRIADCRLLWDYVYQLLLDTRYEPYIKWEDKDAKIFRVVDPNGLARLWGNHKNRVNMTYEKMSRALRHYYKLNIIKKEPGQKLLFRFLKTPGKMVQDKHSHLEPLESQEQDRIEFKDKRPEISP
# Method in brief: as §1
# ELF5 = target: T11, ELF5 (Homo sapiens, UniProt Q9UKW6-2 1-255); conditions: protein: recombinant; tags: N-terminal GST; dsDNA, one strand shown
# T11 sequence: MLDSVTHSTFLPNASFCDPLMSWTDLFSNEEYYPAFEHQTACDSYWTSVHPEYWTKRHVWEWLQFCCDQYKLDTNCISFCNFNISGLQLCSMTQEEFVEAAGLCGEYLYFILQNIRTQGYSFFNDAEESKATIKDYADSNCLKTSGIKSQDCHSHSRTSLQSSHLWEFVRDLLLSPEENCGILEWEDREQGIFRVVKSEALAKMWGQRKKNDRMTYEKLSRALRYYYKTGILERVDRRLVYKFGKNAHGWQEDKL
# Method in brief: as §1
# ETV3 = target: T12, ETV3 (Homo sapiens, UniProt P41162-2 1-143); conditions: protein: recombinant; tags: N-terminal GST; dsDNA, one strand shown
# T12 sequence: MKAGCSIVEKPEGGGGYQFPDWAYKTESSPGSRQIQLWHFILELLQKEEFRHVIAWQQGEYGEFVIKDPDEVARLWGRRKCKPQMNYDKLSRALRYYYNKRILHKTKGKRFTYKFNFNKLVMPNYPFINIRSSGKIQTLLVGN
# Method in brief: as §1
# ETV6 = ETV6 (Homo sapiens, UniProt P41212 1-452); conditions: protein: recombinant; tags: N-terminal GST; dsDNA, one strand shown
# ETV6, sequence (P41212 whole entry): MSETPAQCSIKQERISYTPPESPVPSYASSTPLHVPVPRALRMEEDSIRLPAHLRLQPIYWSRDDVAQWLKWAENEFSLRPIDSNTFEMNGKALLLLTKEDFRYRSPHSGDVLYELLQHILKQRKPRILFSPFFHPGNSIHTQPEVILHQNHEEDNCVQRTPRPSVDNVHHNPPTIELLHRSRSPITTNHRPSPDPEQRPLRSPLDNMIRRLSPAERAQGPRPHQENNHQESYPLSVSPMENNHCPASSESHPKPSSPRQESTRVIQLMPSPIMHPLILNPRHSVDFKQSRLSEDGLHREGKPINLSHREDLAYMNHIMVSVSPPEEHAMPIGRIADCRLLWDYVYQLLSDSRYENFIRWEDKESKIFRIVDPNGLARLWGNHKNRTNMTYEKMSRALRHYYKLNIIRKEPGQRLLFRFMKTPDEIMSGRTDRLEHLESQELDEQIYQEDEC
# Method in brief: as §1
sequence,measurement,setting,value
TCGATT,binding signal,FEV,"1.02 fold enrichment (6-mer frequency, TF over GST control)"
same,binding signal,ETV5,"1.12 fold enrichment (6-mer frequency, TF over GST control)"
same,binding signal,HSF1,"1.48 fold enrichment (6-mer frequency, TF over GST control)"
same,binding signal,SPIC,"1.2 fold enrichment (6-mer frequency, TF over GST control)"
same,binding signal,ELF4,"1.19 fold enrichment (6-mer frequency, TF over GST control)"
same,binding signal,ELK4,"1.14 fold enrichment (6-mer frequency, TF over GST control)"
same,binding signal,ETV2,"1.04 fold enrichment (6-mer frequency, TF over GST control)"
same,binding signal,ELF3,"1.1 fold enrichment (6-mer frequency, TF over GST control)"
same,binding signal,CRX,"1.37 fold enrichment (6-mer frequency, TF over GST control)"
same,binding signal,ETV1,"1.14 fold enrichment (6-mer frequency, TF over GST control)"
same,binding signal,ERF,"1.01 fold enrichment (6-mer frequency, TF over GST control)"
same,binding signal,ETV3L,"1.06 fold enrichment (6-mer frequency, TF over GST control)"
same,binding signal,ETS2,"1.16 fold enrichment (6-mer frequency, TF over GST control)"
same,binding signal,SPDEF,"1.05 fold enrichment (6-mer frequency, TF over GST control)"
same,binding signal,ETV7,"1.04 fold enrichment (6-mer frequency, TF over GST control)"
same,binding signal,ELF5,"1.03 fold enrichment (6-mer frequency, TF over GST control)"
same,binding signal,ETV3,"1.01 fold enrichment (6-mer frequency, TF over GST control)"
same,binding signal,ETV6,"1.04 fold enrichment (6-mer frequency, TF over GST control)"
